The source of these data is PubChem BioAssay (NCATS).

Unmarked numbers belong to inactive results. Records with an inconclusive call do not appear. The source made the active and inactive calls. Unless noted, the call rests on the fitted dose curve; in most records, active means well fitted curve in the direction sought with a large enough effect; inconclusive means small, poorly fitted or top-dose-only effect, or another doubt; inactive means no such curve, though single readings can be large; an effect the other way counts as inactive or inconclusive.

Assay [1] is described as follows: Cell Viability - Hek293 (AID 427;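 active means compounds whose dose-response curve shows a full or clear partial loss of cell viability, called from curve shape rather than a numeric limit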;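 further: potency means the concentration at half of the fitted maximal effect; cells exposed to compound for 40 hours at 37 °C before reading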). The following applies: qHTS. The essentials: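 HEK293 cells in complete medium were exposed to compound for 40 hr at 37 °C, then cellular ATP was read by CellTiter-Glo luminescence. Data were normalized to DMSO (basal) and 100 uM tamoxifen (100% inhibition), and AC50 came from Hill fits.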
In general terms: Quantitative high-throughput screening tests each substance at several concentrations.

The nature of assay [2]: Cell Viability - SK-N-SH (AID 435; calls by dose curve;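 further: potency means the concentration at half of the fitted maximal effect; compound exposure lasted 40 h at 37 °C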). The following applies: SK-N-SH neuroblastoma cell viability qHTS. Summed up: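 Cells seeded at 1500 per well and incubated 5 hr at 37 °C. Compound added, then 40 hr at 37 °C. CellTiter-Glo added, 20 min at room temperature, luminescence read.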
Assay [3] in a line: Cell Viability - N2a (AID 540). Further: nearly all actives have a fitted effect of over 45% in size. Further: potency means the concentration at half of the fitted maximal effect.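 On activity change, negative = cytotoxicity: plate controls were DMSO alone for no effect and tamoxifen control for full effect.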 The following applies: N2a mouse neuroblastoma cell viability; activity change, negative = cytotoxicity: at 92.2 µM (top of the series). The essentials:
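CellTiter-Glo ATP luminescence, read 20 min after reagent at room temperature, reported viability following 40 h compound treatment at 37 °C. N2a mouse neuroblastoma cells seeded 1500/well; Hill equation gave AC50.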

Assay [4] is described as follows: Cell Viability - LYMP2-009 (AID 968).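 Further: 0% = DMSO alone and the full-kill end = tetraoctylammonium bromide at 92 µM; nearly all actives have a fitted effect of over 55% in size.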 To be noted: LYMP2-009 lymphoblastoid cell viability; series mostly up to 92.2 µM.
The nature of assay [5]: Cell Viability - LYMP2-015 (AID 971).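 Further: 0% = DMSO only and full effect = 92 µM tetraoctylammonium bromide; nearly all actives have a fitted effect of over 55% in size.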 The following applies: LYMP2-015 lymphoblastoid cell viability; series mostly up to 92.2 µM. Summed up:
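Cytotoxicity readout: decrease in intracellular ATP (CellTiter-Glo luminescence) in 2500 LYMP2-015 lymphoblastoid cells/well after 24 h compound exposure at 37 C. Concentration-response data fitted with the standard Hill equation to give AC50.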

A short description of assay [6]: Cell Viability - LYMP2-017 (AID 972). Further: on the % scale 0 is the no-effect control and ±100 the full control effect; nearly all actives have a fitted effect of over 55% in size. The following applies: LYMP2-017 lymphoblastoid cell viability; series mostly up to 92.2 µM. The essentials: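 CellTiter-Glo luminescence (cellular ATP, 30 min RT) measured cytotoxicity after 24 hr compound treatment at 37 C. Cells were a human lymphoblastoid line, LYMP2-017, plated at 2500/well and incubated 5 hr first; concentration-response fitted with Hill equation for AC50.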

A short description of assay [7]: Cell Viability - LYMP2-010 (AID 981). Further: on the % scale 0 is the no-effect control and ±100 the full control effect; nearly all actives have a fitted effect of over 55% in size. To be noted: LYMP2-010 lymphoblastoid cell viability, qHTS; series mostly up to 92.2 µM. The essentials:
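CellTiter-Glo ATP luminescence measured cytotoxicity after 24 h compound exposure at 37 C. LYMP2-010 cells were seeded at 2500/well, with tetraoctylammonium bromide as control; concentration-response curves gave AC50 values by the Hill equation.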

Assay [8] can be described thus: Cell Viability - LYMP2-022 (AID 987). The following applies: LYMP2-022 lymphoblastoid cell viability; series mostly up to 92.2 µM. Summed up:
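Cytotoxicity read as decreased cellular ATP (CellTiter-Glo luminescence, 30 min room temperature) after 24 hours compound exposure of 2500 lymphoblastoid LYMP2-022 cells/well at 37 C. Concentration-response data fitted with standard Hill equation for AC50.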

Assay [9] concerns the target Thyroid hormone receptor beta (Homo sapiens) (UniProt P10828). Briefly: qHTS assay for small molecule agonists of thyroid hormone receptor beta signaling (AID 588545; calls by dose curve;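 further: 0% = DMSO only and 100% = 10 nM T3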). The following applies: TR-UAS-bla GripTite HEK 293, beta-lactamase ratio, agonist mode, 18 h; series mostly up to 76.7 µM. Summed up: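 TR-UAS-bla-GripTite HEK 293 cells in medium with 2% charcoal/dextran FBS, 0.1 mM NEAA and 1 mM sodium pyruvate were treated with titrated compounds for 18 hrs at 37 C. Beta-lactamase reporter was read with CCF4 dye (ex 405, em 460/530 nm); EC50 from Hill fits.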

In assay [10] the target is Tumor necrosis factor (Homo sapiens) (UniProt P01375). The assay can be described thus: qHTS assay to identify small molecules that stimulate Tumor Necrosis Factor-alpha (TNF-alpha) secretion (AID 651757; active means well fitted curve in the direction sought with a large enough effect in the signal ratio; the % refers to the signal ratio; further: 0% is about no effect). The following applies: Human cells, HTRF 665/615 ratio; series mostly up to 92.2 µM. The essentials: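 Secreted TNF-alpha quantified by TR-FRET sandwich of two labeled anti-TNF-alpha antibodies, incubated 3 hr at room temperature. Preceded by 17 hr, 37 C compound treatment of THP-1 cells at 3000 cells/well.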

Assay [11] is described as follows: qHTS assay for environmental chemicals that activate the Aryl hydrocarbon Receptor (AhR) signaling pathway (AID 651777). Further: % of control where 0% means no effect; nearly all actives have a fitted effect of over 15% in size. The following applies: 1A2-DRE human hepatoma cells, luciferase, 24 h; activation: stronger effect = higher value. The essentials:
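Following a 24 hr incubation with test chemicals at 37 C and 5% CO2, 1A2-DRE human hepatoma cells received One-Glo reagent; after 30 min at room temperature, luciferase output reflected CYP1A2 induction via AhR.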

Assay [12] deals with Nuclear receptor ROR-gamma (Homo sapiens) (UniProt P51449). The assay can be described thus: qHTS assay for small molecule antagonists of the retinoid-related orphan receptor gamma (ROR-gamma) signaling pathway (AID 651802). Further: nearly all actives have a fitted effect of over 60% in size. Further: potency means the concentration at half of the fitted maximal effect. The following applies: ROR-gamma antagonist cell reporter assay; series mostly up to 92.2 µM. Summed up: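 Luminescence (One-Glo, 30 min RT) measured 16 h after compound addition and doxycycline induction at 37C. Reporter: RORE-luciferase under TET-inducible ROR-gamma in CHO cells.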

Assay [13] is described as follows: qHTS assay for small molecule agonists of the antioxidant response element (ARE) signaling pathway measured by Nrf2-dependant transcriptional activity (AID 720636; active means well fitted curve in the direction sought with a large enough effect in the repeat runs; an effect the other way counts as inactive or inconclusive; further: % of control where 0% means no effect). To be noted: ARE-luc HepG2, Nrf2 luciferase reporter, 16 h; series mostly up to 92.4 µM. The essentials: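 ONE-Glo luminescence, read 30 min after reagent addition at room temperature, reflected ARE reporter activity in HepG2 cells that had been incubated with compound for 16 hr at 37 C in 1% dialyzed FBS.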

Assay [14] has as its target Nuclear receptor subfamily 1 group I member 2 (Rattus norvegicus) (UniProt Q9R1A7). Briefly: qHTS assay for small molecule activators of the rat pregnane X receptor (rPXR) signaling pathway (AID 651751; call rule not given here; further: 0% is about no effect). The following applies: rPXR reporter cells, luciferase (One-Glo), 24 h.
A short description of assay [15]: qHTS assay for small molecule activators of the human pregnane X receptor (PXR) signaling pathway (AID 720659; call rule not given here; further: 0% is about no effect). To be noted: DPX-2 HepG2 CYP3A4-luciferase, 24 h; series mostly up to 92.3 µM.
Assay [16] is described as follows: Cell Viability - SH-SY5Y (AID 544). The following applies: SH-SY5Y neuroblastoma cell viability; viability change, negative = cytotoxic: at 92.2 µM (top of the series). Summed up:
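Cytotoxicity measured via ATP-dependent luciferase luminescence (CellTiter-Glo) following 40 h, 37 °C exposure of 1500 SH-SY5Y cells per well. Concentration-response data were fitted with the standard Hill equation to give AC50.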

For assay [17], the target named is Vitamin D3 receptor (Homo sapiens) (UniProt P11473). The assay can be described thus: qHTS assay for small molecule antagonists of vitamin D receptor signaling (AID 588541; calls by dose curve;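 further: receptor activated by calcitriol during compound treatment; on the % scale 0 is the no-effect control and ±100 the full control effect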). The following applies: HEK293T VDR-UAS-bla, beta-lactamase ratio, antagonist mode; series mostly up to 76.7 µM. Summed up:
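VDR-UAS-bla HEK293T cells in 2% charcoal-stripped FBS were stimulated with 1-alpha,25-dihydroxyvitamin D3 (3 nM final) plus compound for 16 h at 37 C. The beta-lactamase CCF4 readout was normalized to 50 nM agonist and DMSO, and Hill fits gave IC50.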

The target is the same in assay [18]. Briefly: qHTS assay for small molecule agonists of vitamin D receptor signaling (AID 588543; calls by dose curve;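 further: 0% = DMSO basal and 100% = reference agonist control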). To be noted: HEK293T VDR-UAS-bla, beta-lactamase ratio, 16 h; series mostly up to 76.8 µM. Summed up:
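qHTS in agonist mode: compound titrations stimulate a VDR-driven β-lactamase reporter in HEK293T cells over 16 h at 37 °C. Response normalized to 50 nM 1α,25-dihydroxyvitamin D3 = 100%, DMSO = 0%; Hill fitting gives EC50 and maximal response.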

Assay [19] is described as follows: qHTS assay for small molecule agonists of the antioxidant response element (ARE) signaling pathway (AID 651741; active means well fitted activation curve with a large enough effect in the signal ratio; the % refers to the signal ratio; further: potency means the concentration at half of the fitted maximal effect; on activation: % of control where 0% means no effect). The following applies: HepG2 ARE-bla reporter, beta-lactamase FRET ratio, 16 h; series mostly up to 96 µM. The essentials:
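Stably integrated ARE-beta-lactamase reporter HepG2 cells; 16 h compound incubation, 37 C; LiveBLAzer FRET substrate 2 h at room temperature; fluorescence intensity.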

Sequence of Thyroid hormone receptor beta (Homo sapiens) (P10828 whole entry, looked up): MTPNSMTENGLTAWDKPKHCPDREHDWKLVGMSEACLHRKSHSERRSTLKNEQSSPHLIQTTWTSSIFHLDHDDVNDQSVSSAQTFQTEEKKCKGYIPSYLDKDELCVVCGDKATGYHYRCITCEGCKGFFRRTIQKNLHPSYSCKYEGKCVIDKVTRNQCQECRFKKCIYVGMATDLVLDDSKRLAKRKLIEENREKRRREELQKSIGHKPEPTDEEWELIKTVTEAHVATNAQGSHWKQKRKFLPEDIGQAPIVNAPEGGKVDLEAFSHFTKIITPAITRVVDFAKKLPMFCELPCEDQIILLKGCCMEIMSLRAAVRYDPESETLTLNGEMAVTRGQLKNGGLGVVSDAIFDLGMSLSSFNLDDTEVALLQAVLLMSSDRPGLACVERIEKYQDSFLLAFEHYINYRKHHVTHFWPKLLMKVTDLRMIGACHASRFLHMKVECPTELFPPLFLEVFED
Sequence of Nuclear receptor subfamily 1 group I member 2 (Rattus norvegicus) (Q9R1A7 whole entry, looked up): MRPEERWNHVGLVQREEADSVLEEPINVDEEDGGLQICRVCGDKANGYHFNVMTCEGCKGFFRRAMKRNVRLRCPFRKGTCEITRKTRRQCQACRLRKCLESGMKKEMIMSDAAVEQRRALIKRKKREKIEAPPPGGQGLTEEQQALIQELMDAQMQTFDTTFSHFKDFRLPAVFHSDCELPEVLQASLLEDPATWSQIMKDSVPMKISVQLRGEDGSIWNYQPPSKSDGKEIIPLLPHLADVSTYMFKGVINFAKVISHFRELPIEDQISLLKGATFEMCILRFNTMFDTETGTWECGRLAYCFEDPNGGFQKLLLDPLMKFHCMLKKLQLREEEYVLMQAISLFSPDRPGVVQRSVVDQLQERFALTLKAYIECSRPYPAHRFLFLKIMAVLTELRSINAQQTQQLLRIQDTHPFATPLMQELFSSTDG
Sequence of Vitamin D3 receptor (Homo sapiens) (P11473 whole entry, looked up): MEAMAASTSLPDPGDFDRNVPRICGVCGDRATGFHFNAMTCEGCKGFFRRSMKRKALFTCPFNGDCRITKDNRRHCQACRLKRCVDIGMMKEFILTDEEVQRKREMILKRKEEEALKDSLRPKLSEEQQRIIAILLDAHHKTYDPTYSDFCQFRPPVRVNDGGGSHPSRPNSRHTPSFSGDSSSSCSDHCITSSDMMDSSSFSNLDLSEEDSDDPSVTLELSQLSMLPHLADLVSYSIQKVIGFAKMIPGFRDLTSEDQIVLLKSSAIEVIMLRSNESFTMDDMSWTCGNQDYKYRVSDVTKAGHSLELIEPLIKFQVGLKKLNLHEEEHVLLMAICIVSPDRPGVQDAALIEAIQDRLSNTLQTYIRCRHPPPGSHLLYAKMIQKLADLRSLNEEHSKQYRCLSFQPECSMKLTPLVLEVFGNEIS
Sequence of Nuclear receptor ROR-gamma (Homo sapiens) (P51449 whole entry, looked up): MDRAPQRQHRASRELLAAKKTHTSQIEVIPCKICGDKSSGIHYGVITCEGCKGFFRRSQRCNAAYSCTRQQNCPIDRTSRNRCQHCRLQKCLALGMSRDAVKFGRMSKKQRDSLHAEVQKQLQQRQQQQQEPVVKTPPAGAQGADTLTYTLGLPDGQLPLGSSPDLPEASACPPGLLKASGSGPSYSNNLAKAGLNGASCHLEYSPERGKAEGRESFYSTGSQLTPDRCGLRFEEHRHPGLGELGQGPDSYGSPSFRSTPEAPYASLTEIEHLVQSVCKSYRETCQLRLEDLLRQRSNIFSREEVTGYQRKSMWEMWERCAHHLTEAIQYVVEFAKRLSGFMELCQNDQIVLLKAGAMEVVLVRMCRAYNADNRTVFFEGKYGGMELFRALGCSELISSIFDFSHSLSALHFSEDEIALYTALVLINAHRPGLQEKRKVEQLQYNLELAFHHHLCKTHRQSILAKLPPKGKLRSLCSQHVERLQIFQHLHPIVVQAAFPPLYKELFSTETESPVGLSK
Sequence of Tumor necrosis factor (Homo sapiens) (P01375 whole entry, looked up): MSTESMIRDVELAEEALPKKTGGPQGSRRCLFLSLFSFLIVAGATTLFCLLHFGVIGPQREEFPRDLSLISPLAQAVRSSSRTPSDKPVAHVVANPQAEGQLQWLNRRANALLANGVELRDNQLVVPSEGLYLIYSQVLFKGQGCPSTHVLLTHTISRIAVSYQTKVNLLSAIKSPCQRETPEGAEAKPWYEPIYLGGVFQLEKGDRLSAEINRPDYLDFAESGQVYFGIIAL

For the molecule `C[Si](C)(C)Cl`, the Potency in assay [1] and in assay [2] was more than 92 µM throughout. Further, in [3], the activity change, negative = cytotoxicity is -6.55%. For the same molecule, the Potency result in [4], in [5], in assay [6], in assay [7], in assay [8] and in [9] was “inactive” in each case. Further, the Potency entry in assay [10], in assay [12] and in assay [13] was “inactive” throughout. Further, the activation in assay [11] is 1.28%. In addition, in assay [14], the max response is 1.16%. Also, the molecule was called inactive in assay [15].

As to `c1ccncc1`, the Potency in assay [1] and in assay [2] was more than 92 µM each time. In addition, in assay [3], the activity change, negative = cytotoxicity was -3.08%. Also, the Potency result in assay [16], in [4], in assay [5], in assay [6], in assay [7] and in assay [8] was “inactive” each time. In addition, the Potency entry in assay [17], in assay [18], in [9], in assay [19], in assay [10] and in [12] was “inactive” each time. In addition, in [13], the Potency entry was “inactive”. Besides, the activation in [11] is -1.01%. Moreover, the max response in [14] is 3.74%. In assay [15], the call was inactive.

Consider `S=C(NC1CCCCC1)NC1CCCCC1`, for which the figures for the Potency in assay [3] and in assay [19] were 31.6 µM (active) and 66.8 µM (active), respectively. Besides, the Potency entry in assay [16], in [4], in assay [5], in [6], in assay [7] and in [8] was “inactive” each time. The Potency entry in [17], in assay [18], in assay [9], in [10], in assay [12] and in assay [13] was “inactive” each time. The activation in assay [11] is 5.57%. For the same molecule, the max response in assay [14] is 8.83%.

Turning to `C=CC1CO1` (centres undefined), the Potency in assay [1] and in assay [2] was more than 92 µM each time. In assay [3], the activity change, negative = cytotoxicity is 2.77%. Also, the Potency entry in [16], in assay [4], in assay [5], in assay [6], in [7] and in assay [8] was “inactive” each time. The Potency entry in [17], in assay [18], in assay [9], in assay [19], in assay [10] and in assay [12] was “inactive” each time. Also, the Potency entry in [13] was “inactive”. Also, in [11], the activation was -0.433%. Besides, in assay [14], the max response was 4.12%. The call in assay [15] was inactive.

For the molecule `Cc1c(C(=O)O)c(O)cc2c1C(=O)c1c(O)c([C@H]3O[C@H](CO)[C@@H](O)[C@H](O)[C@H]3O)c(O)c(O)c1C2=O`, the Potency was 38.2 µM (active) in assay [2] and 26.6 µM (active) in assay [12]. Moreover, the Potency entry in assay [17], in [18], in [9], in assay [19] and in [13] was “inactive” in each case. Also, the activation in assay [11] was -4.11%. The max response in assay [14] was -9.27%. Moreover, in assay [15], the molecule was classed as inactive.
